POLI inh: blocks human DNA polymerase iota activity. Potency, µM (series often up to 115 µM), hits mostly inhibitors. actives 1% (n = 390,000). Q9UNA4. Pol iota fluorescent replication assay, 10 min. AID 588590
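Fluorescent replication assay read twice, at 0 min and 10 min after adding 50 nM (final) substrate. Enzyme (10 nM) and compounds were first incubated 15 min at room temperature; enzyme-free buffer wells were negative controls.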
Pol beta inh: blocks human DNA polymerase beta activity | Potency, µM (top dose mostly 114 µM), hits mostly inhibitors | AID 485314 | Pol beta primer extension/strand displacement, fluorescence kinetic | P06746 | actives 1.3% (n = 340,000)
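Human Pol beta at 10 nM; strand-displacement substrate 50 nM final. Compound exposure 15 min at room temperature before start, reaction 10 min at room temperature.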
Pol kappa inh: inhibitors of human DNA polymerase kappa. Potency, µM (highest dose often 107 µM), most hits filed as inhibitors. purified Pol kappa, fluorescent DNA synthesis assay, 10 min. actives 0.53% (n = 400,000). Q9UBT6. AID 588579
Target sequence (Q9UBT6 whole entry, looked up): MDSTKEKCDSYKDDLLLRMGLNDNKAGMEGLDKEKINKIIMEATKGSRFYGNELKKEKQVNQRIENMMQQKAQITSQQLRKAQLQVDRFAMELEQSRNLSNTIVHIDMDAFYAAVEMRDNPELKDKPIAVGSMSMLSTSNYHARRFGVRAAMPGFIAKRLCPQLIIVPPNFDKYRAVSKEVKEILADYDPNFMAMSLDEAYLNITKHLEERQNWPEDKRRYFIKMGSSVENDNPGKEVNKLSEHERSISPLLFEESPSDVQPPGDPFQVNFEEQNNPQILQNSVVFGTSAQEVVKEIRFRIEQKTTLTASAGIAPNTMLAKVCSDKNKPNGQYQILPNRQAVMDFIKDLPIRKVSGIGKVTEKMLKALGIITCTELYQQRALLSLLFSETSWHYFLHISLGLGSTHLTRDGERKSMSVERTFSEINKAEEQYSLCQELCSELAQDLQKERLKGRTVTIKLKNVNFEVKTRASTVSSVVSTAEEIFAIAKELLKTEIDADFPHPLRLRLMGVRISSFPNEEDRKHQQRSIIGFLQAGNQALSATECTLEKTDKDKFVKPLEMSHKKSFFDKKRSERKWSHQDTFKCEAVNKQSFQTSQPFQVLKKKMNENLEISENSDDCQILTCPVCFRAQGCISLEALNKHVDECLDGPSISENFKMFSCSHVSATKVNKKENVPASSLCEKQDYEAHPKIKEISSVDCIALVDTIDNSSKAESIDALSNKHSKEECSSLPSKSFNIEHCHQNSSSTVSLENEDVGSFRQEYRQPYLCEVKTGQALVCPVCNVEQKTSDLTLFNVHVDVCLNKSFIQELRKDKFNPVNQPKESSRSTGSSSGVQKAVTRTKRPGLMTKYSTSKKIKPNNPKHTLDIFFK
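Kinetic fluorescence screen: compound preincubated 15 min RT with 10 nM enzyme; 50 nM substrate (final) initiates; reads at 0/10 min.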
POLH inh: blocks human DNA polymerase eta activity; recombinant Pol eta, fluorescent DNA replication assay; Potency, µM (series often up to 114 µM), hits mostly inhibitors; actives 1.2% (n = 390,000)
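Pol eta at 10 nM preincubated with compounds 15 min at room temperature; reaction started with fluorescent substrate (50 nM final) and read kinetically at 0 and 10 min.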
PI5P4Ka inh: blocks human PI5P4K alpha kinase activity. P48426. PI5P4Kalpha enzyme, ADP-Glo luminescence, 60 min; stronger effect = lower value. max response, %. actives 1.2% (n = 330,000); active means max response of -50% or lower; inconclusive means between -30% and -50%; inactive means -30% or higher; further: value at the top dose of about 77 µM
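Reactions run in 0.038 M HEPES pH 7.4, 0.28 mM EGTA, 0.1% CHAPS and 5% DMSO, with PI5P4Kalpha, substrate, compound and 5 microM ATP final, one hour at room temperature. Readout is ADP-Glo luminescence.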
WRN inhibitor: blocks human WRN helicase. Potency, µM (top dose mostly 114 µM), most hits filed as inhibitors. Q14191. WRN helicase unwinding, fluorescent forked duplex, kinetic. actives 0.46% (n = 360,000). AID 651768; further: nearly all actives have a fitted effect of over 55% in size
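Screening of the MLSMR collection measured strand separation of a quenched forked DNA duplex (100 nM) by 20 nM WRN with 2 mM ATP, all final. Compounds were preincubated with enzyme 15 min at room temperature.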
Of the large screens only hits and unclear results are named; the others gave an inactive call. Sampled rows, rich in hits. Any-hit rate of the full collection: about 2.8%. Unless noted, the call rests on the fitted dose curve; in most records, active means well fitted curve in the direction sought with a large enough effect; inconclusive means small, poorly fitted or top-dose-only effect, or another doubt; inactive means no such curve, though single readings can be large; an effect the other way counts as inactive or inconclusive.

O=C(O)CSc1nc(-c2ccccc2)nc2c1oc1ccccc12	none
CC(C)(C)n1ncc2c(=O)n(Cc3ccc(-c4ccccc4C#N)cc3)cnc21	none (no result: Pol beta inh, POLH inh, PI5P4Ka inh, WRN inhibitor)
N#C/C(=C/c1ccco1)C(N)=S	POLI inh inconclusive, Pol beta inh 20µM, PI5P4Ka inh -59
N#Cc1cccc(-c2cncnc2-n2ccnc2)c1	none (no result: POLI inh, Pol beta inh, POLH inh, PI5P4Ka inh, WRN inhibitor)
C#CCOCCOCCOCCNc1nc(N2CCN(C(=O)CCCCCCCCCCNC(=O)[C@H](CCCCN)n3cc(CCCC(=O)O)nn3)CC2)nc(N2CCN(C(=O)CCCCCCCCCCNC(=O)[C@H](CCCN=C(N)N)n3cc(C[C@@H](C)CC)nn3)CC2)n1	POLH inh inconclusive, PI5P4Ka inh inconclusive, WRN inhibitor inconclusive (no result: Pol beta inh)
CCOC(=O)N1CCC(N2Cc3cccc(C(=O)NCc4ccc(OC)cc4)c3C2=O)CC1	Pol beta inh 15.8µM (no result: POLI inh, Pol kappa inh, POLH inh, PI5P4Ka inh, WRN inhibitor)
C#CCOC(=O)c1ccccc1C(=O)O	POLI inh 79µM
C=C1c2cccc(O)c2C(O)=C2C(=O)[C@@]3(O)C(O)=C(C(N)=O)C(=O)[C@@H](N(C)C)[C@@H]3[C@@H](O)[C@H]12	Pol kappa inh 1.8µM (no result: POLI inh, Pol beta inh, POLH inh, PI5P4Ka inh, WRN inhibitor)
Cc1ccc(C(=O)N/N=C\c2ccc(-c3ccc(Cl)cc3)o2)cn1	none
O=C(O)Cc1cn(Cc2ccc(F)cc2)c2ccccc12	none
CCOc1ccc(C(NC(C)=O)c2cc(Cl)c3cccnc3c2O)cc1 (centres undefined)	none (no result: Pol beta inh, POLH inh, PI5P4Ka inh, WRN inhibitor)
O=Nc1nc2ncccn2c1-c1ccccc1	POLI inh 22µM, WRN inhibitor inconclusive (no result: Pol beta inh)
O=[N+]([O-])c1c(NCc2ccco2)ccc2nonc12	Pol beta inh 3.2µM
CCOC(=O)C(=O)Nc1ccc(S(=O)(=O)Nc2ncccn2)cc1	Pol beta inh 89.1µM (no result: PI5P4Ka inh)
COc1ccccc1CCNC(=O)CCc1c(C)c2cc3c(C)coc3cc2oc1=O	none (no result: PI5P4Ka inh, WRN inhibitor)
COc1ccc(OC)c(CNC(=O)CN2CC(C)Sc3ccccc32)c1 (centres undefined)	Pol beta inh inconclusive (no result: PI5P4Ka inh, WRN inhibitor)
O=C(O)c1cccc(N2C(=O)c3ccc(Oc4ccc(Cl)cc4)cc3C2=O)c1	Pol beta inh 89.1µM
CCN(CC)Cc1cc2[nH]c3c4ccc(Cl)cc4ncc3c2cc1OC	POLI inh inconclusive, Pol beta inh 50µM, Pol kappa inh inconclusive
COc1ccc(Nc2nc(-c3cc4cccc(OC)c4oc3=O)cs2)cc1	none
COc1cccc(NC(=O)CSc2nnc3c(n2)[nH]c2ccc(C)cc23)c1	none
Cc1cc(=O)n(CC(=O)Nc2ccc(Cl)c(Cl)c2)c(-n2nc(C)cc2C)n1	POLI inh inconclusive (no result: PI5P4Ka inh, WRN inhibitor)
Cc1ccc(N=Nc2ccc3ccccc3c2O)cc1	WRN inhibitor inconclusive
O=C(NCC1CCCO1)c1sc(=S)n2c1[nH]c(=O)c1ccc(C(=O)N3CCCCC3)cc12 (centres undefined)	POLI inh inconclusive (no result: PI5P4Ka inh)
N#CC1=C2SCN(Cc3ccccc3)CN2C(=O)CC1c1cccs1 (centres undefined)	POLI inh inconclusive, Pol beta inh inconclusive, PI5P4Ka inh -59
CCOC(=O)N1CCN(C2=C(NS(=O)(=O)c3ccc(NC(C)=O)cc3)C(=O)c3ccccc3C2=O)CC1	POLI inh 6.31µM, Pol beta inh inconclusive
Cc1cc(O)c(Sc2ncn[nH]2)cc1NS(=O)(=O)c1ccc(Cl)cc1	none (no result: Pol beta inh)
Cc1ccc2nc(Cl)c(C3CC(c4ccco4)=NN3C(=O)CCCC(=O)O)cc2c1 (centres undefined)	POLI inh 16µM, Pol kappa inh 35µM, POLH inh inconclusive
COc1ccc(-n2cc(-c3ccccc3)c3c(Nc4ccc(OC)c(OC)c4)ncnc32)cc1	POLI inh inconclusive (no result: PI5P4Ka inh, WRN inhibitor)
COc1ccccc1-n1c(SCc2cc(=O)oc3cc(O)ccc23)nc2ccccc2c1=O	POLI inh inconclusive, Pol beta inh inconclusive, POLH inh 32µM, PI5P4Ka inh inconclusive, WRN inhibitor inconclusive
CCN1CCN(c2nnc(-n3cccc3C(=O)NCc3ccccc3OC)s2)CC1	none (no result: PI5P4Ka inh, WRN inhibitor)
O=C1c2ccccc2C(=O)c2c1cccc2-n1nnc2ccccc21	none
COc1ccc(C2C=C(c3cccc(OC)c3)Nc3c(C(=O)Nc4ccccc4)cnn32)cc1 (centres undefined)	none (no result: PI5P4Ka inh, WRN inhibitor)
CC(OC(=O)C1=Cc2ccccc2OC1)C(=O)NCC1CCCO1 (centres undefined)	POLI inh inconclusive, Pol kappa inh inconclusive, PI5P4Ka inh -63.3 (no result: Pol beta inh)
CCOC(=O)C1CCN(C(=O)COC(=O)c2cc([N+](=O)[O-])ccc2N2CCOCC2)CC1	none (no result: Pol beta inh)
Cn1ccc2cc(S(=O)(=O)N3CCCN(C(=O)Nc4ccc(Br)cc4)CC3)ccc21	none (no result: PI5P4Ka inh, WRN inhibitor)
O=c1c([N+](=O)[O-])c(O)c2cccc3c2n1CCC3	Pol beta inh 35µM, Pol kappa inh inconclusive, POLH inh 50µM
FC(F)(F)c1cccc(N2CCN(c3ncnc4c3nc3n4CCCC3)CC2)c1	none (no result: PI5P4Ka inh, WRN inhibitor)
O=C1c2sc3nc4n(c(=O)c3c2CCC1Br)CCCCC4 (centres undefined)	POLI inh inconclusive, Pol beta inh 50µM, POLH inh inconclusive
O=C(Cc1ccccc1)N/N=C/c1cc(Br)cc(Br)c1O	PI5P4Ka inh -57
COc1ccc2[nH]c3nc(SCc4nnc(-c5ccccc5)o4)nnc3c2c1	Pol beta inh 22µM (no result: PI5P4Ka inh)
CCOc1ccc2ccccc2c1/C=N/NC(=O)c1ccncc1	Pol beta inh 20µM, PI5P4Ka inh inconclusive
CCCC1Cc2nc(Cl)c(C#N)cc2CO1 (centres undefined)	POLI inh inconclusive, Pol beta inh 45µM, POLH inh inconclusive, PI5P4Ka inh inconclusive
COc1ccccc1NC(=O)Nc1ccc(Cl)c(S(=O)(=O)Nc2ccccc2OC)c1	none
N#Cc1c(-c2ccccc2)cc(-c2ccccc2)nc1SCC(=O)NCC(=O)O	Pol beta inh 50µM
Cc1ccc2c(c1)N(C(=O)c1ccc(F)cc1)C(C)(C)CC2(C)c1ccccc1 (centres undefined)	none (no result: PI5P4Ka inh, WRN inhibitor)
Cc1cc(C=C2C(=O)c3ccccc3C2=O)c(C)n1-c1cccc(C(=O)O)c1	POLI inh inconclusive, Pol beta inh inconclusive, Pol kappa inh inconclusive, POLH inh 45µM
Cc1cc2c(=Cc3ccc(N(C)C)cc3)c3ccccc3n2[n+]1C	POLI inh 79µM, Pol kappa inh inconclusive, POLH inh inconclusive, WRN inhibitor 35µM (no result: Pol beta inh)
COc1cccc(N=Nc2c(=O)[nH]n3c(=O)c4c([nH]c23)CCC4)c1	POLI inh inconclusive, Pol beta inh inconclusive, POLH inh 50µM, PI5P4Ka inh inconclusive, WRN inhibitor inconclusive
CCCCCCn1cnc2c(c1=O)c1nc3ccccc3nc1n2/N=C/c1ccco1	POLI inh inconclusive, Pol beta inh 44.7µM, POLH inh inconclusive
Cn1c(=O)c2c(nc(Oc3ccccc3Cl)n2Cc2ccc(C#N)cc2)n(C)c1=O	none (no result: PI5P4Ka inh, WRN inhibitor)
COCCn1c(=S)[nH]c2cc(C(=O)N(CCO)Cc3ccccc3)ccc2c1=O	none
Cc1ccc(N2CCN(c3nc4ccc(C(=O)c5ccccc5)cc4n4cnnc34)CC2)c(C)c1	POLI inh inconclusive (no result: PI5P4Ka inh, WRN inhibitor)
COc1cccc(C2Nc3c(F)cc(Br)cc3C3C=CCC32)c1OC (centres undefined)	none
Cc1ccc(-n2nc(C)c3c2OC(N)=C(C#N)C3c2ccoc2)cc1 (centres undefined)	POLI inh 20µM, Pol beta inh 28µM
O=C1CC(c2ccc(Cl)cc2)CC(=O)C1CS(=O)(=O)c1ccccc1 (centres undefined)	PI5P4Ka inh -57.9
